Most compounds without a hit are left out; they make up all but 32% or so of the library.
PostGolgi yeast = growth inhibition of a yeast mutant, post-Golgi transport screen; 98,000 compounds, 0.9% hits; inhibition, % at 10 µM; post-Golgi transport phenotypic cell assay;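 also: yeast cells grown in 1536-well plates; yeast grown about 18 h at 30C before absorbance read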
CYP2C19 activ = cytochrome P450 2C19 (human) activation; recombinant CYP2C19, luciferin-H EGE luminescence; hits give high values; 0 = fully inhibited enzyme, 1 = untreated enzyme; activation factor at 5 µM; 96,000 tested, under 10 active; AID 1025;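 active = activation factor of at least 2 at 5 µM in the primary screen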;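 also: 0 = wells with 2.5 mM tranylcypromine and 1 = vehicle-only wells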
Target sequence (P33261 whole entry, looked up): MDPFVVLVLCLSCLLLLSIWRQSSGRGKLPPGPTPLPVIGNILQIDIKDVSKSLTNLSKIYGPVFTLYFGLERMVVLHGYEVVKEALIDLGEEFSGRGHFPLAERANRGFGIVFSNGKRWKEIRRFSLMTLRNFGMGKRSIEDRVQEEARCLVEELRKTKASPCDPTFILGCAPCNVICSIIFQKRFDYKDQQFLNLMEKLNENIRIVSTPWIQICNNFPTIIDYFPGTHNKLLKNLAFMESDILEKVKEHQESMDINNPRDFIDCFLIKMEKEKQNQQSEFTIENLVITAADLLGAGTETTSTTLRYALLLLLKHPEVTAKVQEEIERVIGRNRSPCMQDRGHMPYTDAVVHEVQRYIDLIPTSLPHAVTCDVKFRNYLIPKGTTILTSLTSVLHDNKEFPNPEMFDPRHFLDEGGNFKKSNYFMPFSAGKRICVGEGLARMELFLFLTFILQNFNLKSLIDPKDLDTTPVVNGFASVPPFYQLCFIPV
CYP2C9 inhib = blocks human cytochrome P450 2C9 | 96,000 compounds, 20% hits | inhibition, % at 5 µM | P11712 | AID 777 | CYP2C9 Supersomes, luciferin-H conversion, luminescence;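 active = blocking of liver enzyme CYP2C9 beyond about 50% at 5 µM, limit read from the data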
CYP2C19 inhib = blocks human cytochrome P450 2C19. 96,000 compounds, 21% hits. inhibition, % at 5 µM. CYP2C19 Supersomes, luciferin-H EGE luminescence, 30 min. P33261. AID 778;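 active = CYP2C19 inhibition above a set limit at 5 µM in the primary screen, cut at about 50% in these data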;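 also: plate controls were negative control wells for no effect and 2.5 mM tranylcypromine positive control for full effect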
CYP2C9 activ = CYP2C9 (human) activation; P11712; recombinant CYP2C9, luciferin-H conversion, luminescence; hits give high values; factor 1 = untreated enzyme, 0 = blocked; activation factor at 5 µM; 96,000 compounds, 1.4% hits; AID 1024;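 active = activation factor of 2 or more for CYP2C9 at a 5 µM dose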;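 also: 0 = sulfaphenazole-blocked wells and 1 = vehicle-only wells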
PostGolgi ctrl = yeast control strain growth, post-Golgi counter-screen | efflux-deficient yeast background strain, growth absorbance A615, 16 h | inhibition, % at 10 µM | 98,000 compounds, 5% hits | AID 738
An asterisk follows results filed as active; . = no result shown. Rule as the data show it, unless noted: active = inhibition above about 30%; inactive = the rest.

SMILES	PostGolgi yeast	CYP2C19 activ	CYP2C9 inhib	CYP2C19 inhib	CYP2C9 activ	PostGolgi ctrl
O=C(CSc1nnnn1-c1ccccc1Cl)Nc1ccc2c(c1)OCCO2	-12	1	-13	-3	1.1	-1
CCOc1cccc(OCCCOc2ccccc2)c1	0	1	13	3	0.9	17
COc1ccc2c(c1OC)C(=O)NC(C)=C(C(=O)OC(C)(C)C)C2O (centres undefined)	3	0.2	56*	81*	0.4	-1
O=C(NC(Nc1ncccn1)C(=O)c1ccccc1)c1ccccc1 (centres undefined)	3	0.2	77*	78*	0.2	23
CC1(C)CC(=O)C2=C(C1)N(N1CCOCC1)C(N)=C(C#N)C2c1cccnc1 (centres undefined)	-11	0.9	8	5	0.9	0
Cc1ccc(S(=O)(=O)C2(C(=O)O)CCCC2)cc1C	-1	1	1	-3	1	-6
COC(=O)c1ccc(NC(=O)COc2ccc(S(=O)(=O)N3CCCCC3)cc2)cc1	8	0.6	64*	37	0.4	0
O=C(O)CC(C(=O)Nc1ccc(Cl)c(Cl)c1)C1CCCO1 (centres undefined)	2	1	-10	5	1.1	-2
COc1ccc(OCc2nnc3n2N=C(c2ccc(C)cc2)CS3)cc1	4	0.7	32	30	0.7	14
O=C(Nc1ccc2c(c1)OCO2)c1ccc(COc2ccc3c(c2)CCC3)o1	-9	0.6	40	38	0.6	16
COC(=O)c1cc(OC)c(OC)cc1NC(=O)c1ccc(C)cc1	0	0.6	51*	42	0.5	27
O=C(O)c1ccccc1C(=O)N1CCN(c2cccc(Cl)c2)CC1	-3	.	.	.	.	2
CCNC(=O)NC(=O)COC(=O)c1ccccc1SCC(=O)NC(=O)NCC	3	0.4	83*	56*	0.2	4
CCSc1nnc2n(N)c(=O)c3ccccc3n12	0	1	-9	-4	1.1	2
O=c1c2ccccc2nc(SCc2cc(F)ccc2F)n1C1CCCC1	-10	1.1	11	-12	0.9	-1
COc1ccc(CCN(Cc2cc3cc(C)cc(C)c3nc2Cl)C(=O)C2CC2)cc1	1	0.6	39	37	0.6	23
N#CCSc1nnc(COc2ccc3ccccc3c2)o1	-10	0.4	10	57*	0.9	14
Oc1ccc(Cl)cc1-c1cc(-c2cccc(Br)c2)n[nH]1	7	0.9	20	11	0.8	54*
N#CCCN1CCN(S(=O)(=O)c2ccc(S(=O)(=O)NC3CCCC3)cc2)CC1	-2	1	-23	-2	1.2	0
CN(C)C(=O)CSc1nnc(-c2cccnc2)n1-c1ccccc1	-9	1	2	-1	1	1
O=C(NC1CCCCC1)C(c1ccncc1)N(CC1CCCO1)C(=O)C(F)(F)F (centres undefined)	10	0.4	42	58*	0.6	8
O=C(CN(Cc1cccs1)C(=O)CNC(=O)c1ccco1)NC1CCCCC1	-5	0.9	50*	9	0.5	-6
Cc1cccc(OCCC(=O)Nc2ccc(S(=O)(=O)N3CCCC3)cc2)c1	3	0.7	67*	33	0.3	23
CCc1cccc(NC(=O)CN(c2ccc(OC)cc2)S(=O)(=O)c2c(C)n[nH]c2C)c1	5	0.1	78*	88*	0.2	-1
COC(=O)Nc1sc2c(c1C(=O)NCc1ccco1)CCCC2	-4	1.1	4	-5	1	2
SMILES	PostGolgi yeast	CYP2C19 activ	CYP2C9 inhib	CYP2C19 inhib	CYP2C9 activ	PostGolgi ctrl
CCOC(=O)Cc1csc(NC(=O)COc2ccc3ccccc3c2)n1	-7	0.5	47	53*	0.5	-2
Cc1nnc(SCc2ccc(F)cc2)s1	1	0.8	-23	23	1.2	2
CCCCOc1ccc(Cl)cc1CSc1nnc(CC)n1N	-4	0.5	64*	54*	0.4	5
CCOC(=O)c1c(C#N)cnn1-c1ccc(C)cc1	7	0.9	30	14	0.7	-1
O=C(Nc1ccccc1C(F)(F)F)c1cccnc1	-5	1	-10	2	1.1	7
Cc1cc(C)nc(SCC(=O)N/N=C\c2sccc2C)n1	9	0.4	20	55*	0.8	4
O=S(=O)(Nc1cccnc1)c1ccc2c(c1)OCCO2	-2	0.4	14	58*	0.9	3
CCOC(=O)/C(C(C)=O)=C1/OC(=O)c2ccccc21	11	1.1	-1	-10	1	-2
O=C(Cc1ccc(-n2cccc2)cc1)N1CCN(c2ccccc2F)CC1	0	0.5	63*	50	0.4	10
Cn1c(=O)c2c(nc(Oc3ccccn3)n2C)n(C)c1=O	.	1.1	-2	-7	1	.
Cn1c(=O)n(CC(=O)NC2CCCCC2)c(=O)c2ccccc21	-3	0.8	21	16	0.8	10
CC(C)Nc1nc(Oc2ccc(Cl)cc2)cc(C(F)(F)F)n1	-3	0.8	36	22	0.6	-1
O=C(O)C1CCCCC1C(=O)NCc1cn2ccccc2n1 (centres undefined)	-1	1.2	-1	-16	1	13
COc1ccc(-c2nc3ccccc3c(=O)n2CCCN2CCOCC2)cc1	-4	0.1	7	90*	0.9	1
O=C(CSc1ncc(-c2ccccc2)[nH]1)Nc1cccc(O)c1	8	0.4	21	62*	0.8	-6
COc1ccc(C(OC(=O)c2c(C)noc2C)C(=O)NC2CCCC2)cc1 (centres undefined)	20	0.5	80*	50*	0.2	-1
Cc1cc(C)n(CC(O)Cn2c(C)c(C)c3ccccc32)n1 (centres undefined)	-3	0.7	71*	32	0.3	0
O=C(c1c(O)c2ccccc2oc1=O)C1CCC1	-1	1.1	28	-7	0.7	14
CCN(CC)S(=O)(=O)c1ccc(Cl)c(C(=O)OC)c1	4	0.7	-113	33	2.1*	4
CC(O)CNc1nc2c(c(=O)n(C)c(=O)n2C)n1Cc1cccc(Br)c1 (centres undefined)	12	0.6	60*	44	0.4	2
O=[N+]([O-])c1cccc(C(=Nc2cccc(Cl)c2)NO)c1	-10	0.1	87*	91*	0.1	7
Cc1ccc(CNC(=O)Cn2cccc2C(=O)c2ccccc2)cc1	27	0.8	-52	19	1.5	-4
O=C(Cn1c(-c2cncs2)nc2ccccc21)NCCc1ccccc1	4	0.1	53*	91*	0.5	0

Screening results deposited in PubChem by several laboratories.
